Out of some 300,000 compounds screened, about 3,600 (1.2%) were called active. Rule as the data show it: active = activation above about 30% (passing the limit was not always enough); inconclusive = no clear call, values can overlap the other calls. What follows is part of a selection rich in actives, with near analogues and random picks from the rest.

This assay can be described thus: activation of beta-catenin signaling reporter – cell-based, plate reader, single point, primary screen (AID 743398).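 Also: 0% = neutral control wells and 100% = positive control wells.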 The settings on record: Wnt/beta-catenin reporter cell assay, activator, at 9.35 µM, active compounds read high.
For the compound `Cc1nonc1NC(=O)CSc1nc2ccccc2cc1C#N`, the activation was 24.4% (inactive).

Regarding `COC(=O)c1ccc(CSc2nncn2N)cc1`, the activation is -7.5% (inactive).

As for `N#Cc1ccccc1NC(=O)c1ccc2c(c1)OCO2`, the activation is 3.38% (inactive).

Turning to `O=C(NCc1ccccc1Cl)c1csc([C@@H]2O[C@H](CO)[C@@H](O)[C@H]2O)n1`, the activation was -2.52% (inactive).

For the compound `COC(=O)c1cc2c(c3c4ccccc4n(S(=O)(=O)c4cccc(C)c4)c13)C(=O)N(Cc1ccccc1)C2`, the activation was -4.66% (inactive).

`NC(c1ccccc1)c1csc(NC(=O)Nc2cccc(C(F)(F)F)c2)n1` (stereo not drawn): the activation is -0.452% (inactive).

Take `Nc1ncnc2c1ncn2[C@@H]1O[C@H](C(=O)N[C@@H](CCc2ccccc2)C(=O)NCC(=O)N2CCOCC2)[C@@H](O)[C@H]1O`: the activation was -8.65% (inactive).

Take `CCCCc1c(-c2ccc(Br)cc2)ncn1CCc1ccccc1OC`: the activation was -12.1% (inactive).

Take `Cc1cccc(CNC(=O)c2sc(=O)n(Cc3ccccc3C)c2C)c1`: the activation was -2.16% (inactive).

For the compound `CCNC(=O)C1(C)CCCN1C(=O)c1ccc(N(C)C)cc1` (stereo not drawn), the activation was -4.12% (inactive).

Turning to `Cc1nc2c(OCc3ccc(Cl)cc3Cl)cccn2c1N(C)CC1CC1`, the activation was -3.96% (inactive).

In the case of `Cc1ccc(Nc2ncnc3c2cnn3C)c(C)c1`, the activation was 0.858% (inactive).

Regarding `O=C(N/N=C/c1cccc([N+](=O)[O-])c1)c1ccncc1`, the activation was -0.352% (inactive).

For the compound `Cc1ccccc1S(=O)(=O)N1[C@@H](c2cccc(Cl)c2)C(C(=O)OC(C)(C)C)=CC[C@H]1c1ccc(Cl)cc1`, the activation is -9.66% (inactive).

Take `CC(C)(C)Cc1c(C2CCCCC2)nc2ccc(Br)cn12`: the activation is -1.26% (inactive).

Regarding `FC(F)(F)c1ccnc(Oc2ccc(C3=NCCS3)cc2)c1`, the activation is 50.4% (active).

For `CCN(CC)CCOc1ccc2c(c1)C(=NNC(=O)c1ccccn1)c1cc(OCCN(CC)CC)ccc1-2`, the activation was 54.2% (active).

Regarding `Cn1c(-c2ccc(F)cc2)cc2onc(-c3ccccc3Cl)c2c1=O`, the activation is 53.3% (active).

For `COc1cc2ccc(C(C)=O)c(O)c2cc1OC`, the activation is 10.2% (inactive).

Turning to `Cc1cc(C)cc(NC(=O)N(C)Cc2ccccc2)c1`, the activation is 46% (active).

On to `C=CCn1nc(C(=O)OCC)cc1-c1sc(NC(=O)c2ccccc2)nc1C`, for which the activation was -1.67% (inactive).

For the compound `Cc1ccc(C(=O)c2c(NC(=O)c3ccncc3)sc3c2CCCC3)cc1`, the activation is 38.4% (active).

As for `CC(=O)c1ccc(S(=O)(=O)NCC2CCN(C(=O)C(=O)c3cccs3)CC2)cc1`, the activation is -0.884% (inactive).

Turning to `CCc1cccc(CC)c1N1C(=O)CC(Sc2ccccc2N)C1=O` (stereo not drawn), the activation is 2.41% (inactive).

Turning to `Cc1ccc2c(c1)N(CC(=O)NCC1CCCO1)C(=O)CO2` (stereo not drawn), the activation is 6.02% (inactive).

As for `O=C(CNC(=O)c1ccc(F)cc1)c1ccccc1`, the activation was 12.3% (inactive).

As to `Cc1ccc(S(=O)(=O)N2[C@@H](Cc3ccccc3)CO[C@H]2CC(=O)OCc2ccccc2)cc1`, the activation is -1.94% (inactive).

With `c1ccc2sc(NN=C3CCCC3)nc2c1`, the activation is 52.4% (active).

Consider `COc1ccc(/C=N/Nc2ccccc2C(=O)O)cc1`, for which the activation was 42.5% (active).

Regarding `CC(=O)Nc1cnc(-c2ccc(O)cc2C)cn1`, the activation is -0.836% (inactive).

Regarding `COC(=O)[C@]12CCCCC=C1N(Cc1cccc3ccccc13)C(=O)[C@H](CC(=O)N1CCOCC1)C2`, the activation is 2.09% (inactive).

With `Cc1cccc2cc3c(N)c(C(=O)N4CCCc5ccccc54)sc3nc12`, the activation was -13.9% (inactive).

For `O=C(NC1CCCCCCC1)c1cccs1`, the activation is 9.38% (inactive).

Take `CC(C)C[C@H](NC(=O)C1CCC(CNC(=O)[C@@H]2CCCN2C(=O)OC(C)(C)C)CC1)C(=O)O` (stereo partly drawn): the activation is 1.33% (inactive).

Take `CCCOc1ccc(F)cc1-c1cc(C(=O)Nc2ccc(F)c(Cl)c2)[nH]n1`: the activation was -0.991% (inactive).

As to `Cc1cccc(OCC(=O)Nc2ccccc2F)c1`, the activation is 22.2% (inactive).

Regarding `O=C(N/N=C/c1ccc([N+](=O)[O-])o1)c1cn(-c2ccccc2)nc1-c1ccc(F)cc1`, the activation is -0.879% (inactive).

Turning to `CC(=O)c1ccc(Nc2nc(C(N)c3ccccc3Cl)cs2)cc1` (stereo not drawn), the activation was -4.58% (inactive).

As for `c1c2c(cc3sc(N4CCCCC4)nc13)OCCO2`, the activation is 1.11% (inactive).

`COCOc1cccc(CN2CCC(C)(Oc3ccc(SC)cc3)C2)c1` (stereo not drawn): the activation is 0.071% (inactive).

As for `O=C(c1cc(-c2ccc(O)cc2)on1)N1CCOCC1`, the activation is 19.9% (inactive).

As for `C=CC1=CCN(S(=O)(=O)C(C)(C)C)[C@@H]1CCO`, the activation was -5.37% (inactive).

On to `O=S(=O)(Nc1ccc2cn[nH]c2c1)c1ccccc1`, for which the activation was -1.72% (inactive).

Turning to `CCc1nc2ccc(C(=O)NC3CCN(Cc4ccccc4)CC3)cn2c1N(CC)CCOC`, the activation is -0.563% (inactive).

With `CN(Cc1ccccc1)C(=O)CSc1nc2ccccc2[nH]1`, the activation is 12.8% (inactive).

In the case of `Cc1csc(NC(=O)c2ccc(C)s2)n1`, the activation was 43.1% (active).

For `Cc1nc(NC(=O)C2CCCCC2)sc1C`, the activation was 37.5% (active).

As for `COc1ccc(CC(=O)Nc2nc(-c3ccc(F)c(F)c3)cs2)cc1OC`, the activation is -5.88% (inactive).

On to `CC(=O)Nc1ccc(-c2nc3ccccc3o2)cc1`, for which the activation is 62% (active).

Regarding `COc1ccc(OC)c(C(O)c2nc3ccccc3n2C)c1` (stereo not drawn), the activation was -0.171% (inactive).

As for `Cc1ccc(NC(=O)c2ccco2)cc1`, the activation is -2.54% (inactive).

In the case of `COc1ccc(F)cc1S(=O)(=O)N1CCCCC1`, the activation was -0.652% (inactive).

Consider `COc1ccc(CNC(=O)c2ccc(-c3cccnc3)c3ccoc23)cc1OC`, for which the activation is -3.07% (inactive).

The record behind these values is PubChem BioAssay AID743398 (Broad Institute, 2014).
